Measurements published in the supplement of paper PMC7411054.
Counter-ions that a name gives are not always drawn.

Legend:
Details in all cases: treatment time: 24 h
A549-ACTB-RAB5A [1] = test: lowest phenotypically active concentration; higher = less potent
Outline: (§1)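 The reporter lines, fifteen in total and built by gene editing in A549, HepG2 and WPMY1 cells, used BFP for segmentation alongside GFP and RFP/FusionRed markers. Each was treated at 0.3, 1, 3 or 9 µM for 24 h in four wells and then imaged live, with live-cell features normalised to solvent control wells. Deviation meant ≥3 of 4 wells beyond the 95th percentile of control Euclidean distances; reproducibility meant a median replicate Pearson correlation above the 95th percentile of non-replicates. Only conditions meeting both were scored as phenotypically active.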

A549-GM130-SQSTM1 [2] = test: as above
Outline: as §1

A549-TUBA1B-RELA [3] = test: as above
Outline: as §1

HepG2-ACTB-RAB5A [4] = test: as above
Outline: as §1

WPMY1-CANX-COX4 [5] = test: as above
Outline: as §1

A549-ACTB-RAB5A [6] = test: phenotypically active (imaging signature differs from DMSO and reproducible) at any of 0.3-9 uM (binary (1 = active, 0 = inactive)); higher = active
Outline: as §1

A549-CANX-COX4 = test: as above
Outline: as §1

A549-GM130-SQSTM1 [7] = test: as above
Outline: as §1

A549-TP53BP1-CLTA = test: as above
Outline: as §1

A549-TUBA1B-RELA [8] = test: as above
Outline: as §1

HepG2-ACTB-RAB5A [9] = test: as above
Outline: as §1

HepG2-CANX-COX4 = test: as above
Outline: as §1

HepG2-GM130-SQSTM1 = test: as above
Outline: as §1

HepG2-TP53BP1-CLTA = test: as above
Outline: as §1

HepG2-TUBA1B-RELA = test: as above
Outline: as §1

WPMY1-ACTB-RAB5A = test: as above
Outline: as §1

WPMY1-CANX-COX4 [10] = test: as above
Outline: as §1

WPMY1-GM130-SQSTM1 = test: as above
Outline: as §1

WPMY1-TP53BP1-CLTA = test: as above
Outline: as §1

WPMY1-TUBA1B-RELA = test: as above
Outline: as §1

SMILES | lowest phenotypically active concentration (A549-ACTB-RAB5A [1]) [µM] | lowest phenotypically active concentration (A549-GM130-SQSTM1 [2]) [µM] | lowest phenotypically active concentration (A549-TUBA1B-RELA [3]) [µM] | lowest phenotypically active concentration (HepG2-ACTB-RAB5A [4]) [µM] | lowest phenotypically active concentration (WPMY1-CANX-COX4 [5]) [µM] | phenotypically active (A549-ACTB-RAB5A [6]) | phenotypically active (A549-CANX-COX4) | phenotypically active (A549-GM130-SQSTM1 [7]) | phenotypically active (A549-TP53BP1-CLTA) | phenotypically active (A549-TUBA1B-RELA [8]) | phenotypically active (HepG2-ACTB-RAB5A [9]) | phenotypically active (HepG2-CANX-COX4) | phenotypically active (HepG2-GM130-SQSTM1) | phenotypically active (HepG2-TP53BP1-CLTA) | phenotypically active (HepG2-TUBA1B-RELA) | phenotypically active (WPMY1-ACTB-RAB5A) | phenotypically active (WPMY1-CANX-COX4 [10]) | phenotypically active (WPMY1-GM130-SQSTM1) | phenotypically active (WPMY1-TP53BP1-CLTA) | phenotypically active (WPMY1-TUBA1B-RELA)
CC[C@H](CO)Nc1nc(NCc2ccccc2)c2ncn(C(C)C)c2n1 [Roscovitine] | ≤ 0.3 | ≤ 0.3 | ≤ 0.3 | 9 | 9 | 1 (active) | 1 (active) | 1 (active) | 1 (active) | 1 (active) | 1 (active) | 1 (active) | 1 (active) | 1 (active) | 1 (active) | 1 (active) | 1 (active) | 0 (inactive) | 1 (active) | 1 (active)
O=C(Nc1cccnc1)N1CCC(Cc2cccc(Oc3ccc(C(F)(F)F)cn3)c2)CC1 | 9 | 3 | 9 | 9 | – | 1 (active) | 1 (active) | 1 (active) | 1 (active) | 1 (active) | 1 (active) | 0 (inactive) | 0 (inactive) | 1 (active) | 1 (active) | 0 (inactive) | 0 (inactive) | 1 (active) | 0 (inactive) | 0 (inactive)
C=CC(=O)Nc1cccc(CN2C(=O)N(c3c(Cl)c(OC)cc(OC)c3Cl)Cc3cnc(NCCCCN(CC)CC)nc32)c1 [FIIN 1 hydrochloride] | ≤ 0.3 | ≤ 0.3 | 1 | ≤ 0.3 | 1 | 1 (active) | 1 (active) | 1 (active) | 1 (active) | 1 (active) | 1 (active) | 1 (active) | 1 (active) | 1 (active) | 1 (active) | 1 (active) | 1 (active) | 1 (active) | 1 (active) | 1 (active)
COc1ccc(-c2cnc(-c3cccc4c3-c3ccccc3C4=O)o2)cc1 | ≤ 0.3 | ≤ 0.3 | ≤ 0.3 | – | ≤ 0.3 | 1 (active) | 1 (active) | 1 (active) | 1 (active) | 1 (active) | 0 (inactive) | 0 (inactive) | 0 (inactive) | 0 (inactive) | 0 (inactive) | 1 (active) | 1 (active) | 1 (active) | 1 (active) | 1 (active)
O=c1c(-c2ccc(O)cc2)coc2cc(O[C@@H]3O[C@H](CO)[C@@H](O)[C@H](O)[C@H]3O)cc(O)c12 [Genistin] | 9 | – | 9 | – | 9 | 1 (active) | 1 (active) | 0 (inactive) | 1 (active) | 1 (active) | 0 (inactive) | 0 (inactive) | 0 (inactive) | 0 (inactive) | 0 (inactive) | 1 (active) | 1 (active) | 0 (inactive) | 1 (active) | 0 (inactive)
CC(C)c1cnn2c(NCc3ccccc3)cc(NCCCCCCN)nc12 [BS 181 dihydrochloride] | 9 | – | 9 | – | 9 | 1 (active) | 1 (active) | 0 (inactive) | 1 (active) | 1 (active) | 0 (inactive) | 0 (inactive) | 0 (inactive) | 0 (inactive) | 0 (inactive) | 0 (inactive) | 1 (active) | 0 (inactive) | 1 (active) | 1 (active)
C[C@@H](Nc1ncnc2[nH]c(-c3ccc(O)cc3)cc12)c1ccccc1 [PKI 166 hydrochloride] | 3 | 3 | 3 | – | 3 | 1 (active) | 1 (active) | 1 (active) | 1 (active) | 1 (active) | 0 (inactive) | 1 (active) | 0 (inactive) | 1 (active) | 1 (active) | 1 (active) | 1 (active) | 1 (active) | 1 (active) | 1 (active)
COc1c(Cl)cc2c([nH]c3cnccc32)c1NC(=O)c1cccnc1C [ML 120B dihydrochloride] | 9 | 3 | 9 | 9 | – | 1 (active) | 1 (active) | 1 (active) | 0 (inactive) | 1 (active) | 1 (active) | 1 (active) | 0 (inactive) | 1 (active) | 0 (inactive) | 0 (inactive) | 0 (inactive) | 0 (inactive) | 0 (inactive) | 0 (inactive)
CC(C)n1c(/C=C/[C@@H](O)C[C@@H](O)CC(=O)O)c(-c2ccc(F)cc2)c2ccccc21 [fluvastatin] | 1 | 9 | – | 1 | 3 | 1 (active) | 1 (active) | 1 (active) | 1 (active) | 0 (inactive) | 1 (active) | 1 (active) | 1 (active) | 1 (active) | 1 (active) | 1 (active) | 1 (active) | 1 (active) | 1 (active) | 1 (active)
O=C(Nc1ccccc1)c1cc([N+](=O)[O-])ccc1Cl | 9 | 9 | 3 | 9 | 9 | 1 (active) | 1 (active) | 1 (active) | 0 (inactive) | 1 (active) | 1 (active) | 0 (inactive) | 0 (inactive) | 0 (inactive) | 0 (inactive) | 0 (inactive) | 1 (active) | 0 (inactive) | 0 (inactive) | 0 (inactive)
CCCCOc1c(C(=O)c2c(F)cc(C)cc2F)cnc2[nH]ncc12 | ≤ 0.3 | 1 | ≤ 0.3 | 3 | ≤ 0.3 | 1 (active) | 1 (active) | 1 (active) | 0 (inactive) | 1 (active) | 1 (active) | 0 (inactive) | 1 (active) | 1 (active) | 1 (active) | 1 (active) | 1 (active) | 0 (inactive) | 0 (inactive) | 1 (active)
